Measurements reported in PubChem BioAssay (NCI).
Compounds without any hit were thinned out: in the full panel of roughly 79,000, 15% have a hit. No stated cut-off is given here; in the data, active means growth inhibition above about 70%; inactive means the rest.

Tests used:
[1] = NCI Yeast Anticancer Drug Screen. Data for the rad50 strain (AID 155);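 further: 0% = growth of vehicle-only cultures of the same strain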; conditions: S. cerevisiae rad50 strain growth inhibition; at 50.0 µM; active compounds read high
Method in brief: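 A DNA repair-deficient yeast mutant serves as the test organism; compound-induced growth inhibition is calculated against vehicle-treated cells.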

[2] = NCI Yeast Anticancer Drug Screen. Data for the mec2-1 strain (AID 157); conditions: S. cerevisiae mec2-1 strain, at 50.0 µM, active compounds read high
Method in brief: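 Strain: mec2-1 (DNA repair/cell cycle alteration). Compound exposure, then growth measured; inhibition expressed relative to vehicle.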

[3] = NCI Yeast Anticancer Drug Screen. Data for the sgs1 mgt1 strain (AID 161);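 further: 0% = growth of cultures given vehicle only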; conditions: S. cerevisiae sgs1 mgt1 strain, at 50.0 µM, active compounds read high
Method in brief: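 Genetically altered yeast, compound exposure, growth inhibition relative to vehicle.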

[4] = NCI Yeast Anticancer Drug Screen. Data for the cln2 rad14 strain (AID 165);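 further: 0% = growth equal to vehicle treated cultures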; conditions: S. cerevisiae cln2 rad14 strain, at 50.0 µM, active compounds read high
Method in brief: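 Compounds are applied to the cln2 rad14 yeast strain, and growth is then compared with that of vehicle-treated cultures to give inhibition.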

[5] = NCI Yeast Anticancer Drug Screen. Data for the bub3 strain (AID 167); conditions: S. cerevisiae bub3 mutant strain, at 50.0 µM, active compounds read high
Method in brief: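 Inhibition values come from growth of compound-treated mutant yeast normalised to vehicle-treated controls.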

[6] = NCI Yeast Anticancer Drug Screen. Data for the mlh1 rad18 strain (AID 175); conditions: S. cerevisiae mlh1 rad18 strain growth inhibition; at 50.0 µM; active compounds read high
Method in brief: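 Read-out is yeast growth inhibition, calculated against vehicle-only controls. The compound was applied to a strain engineered with DNA damage repair alterations.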

Measured: growth inhibition

O=C(CC(=O)C1CCOC1=O)C(=O)Nc1cccc(Cl)c1 (stereo unspecified)
inactive: [1] -13.8% | [2] -8.55% | [3] 5.5% | [4] -10.7% | [5] -12% | [6] 21.4%

COc1cc2c3c(c1)[nH]c(=S)n3C(=O)CS2
inactive: [1] -18.9% | [2] -30.1% | [3] -57.4% | [4] -16.7% | [5] -18.7% | [6] -40.9%

CC(=O)OC1CCC2(C)C(=CCC3C2CCC2(C)C(C(C)C(=O)O)CCC32)C1 (stereo unspecified)
inactive: [1] 15.7% | [2] -32.8% | [3] -21.4% | [4] -10.2% | [5] -31.1% | [6] 13%

CCOC(=O)c1[nH]c(C)cc1C
inactive: [1] 2.95% | [2] -15.9% | [3] -7.55% | [4] -18.2% | [5] -22.4% | [6] -0.9%

[O-]c1on[n+](-c2ccccc2)c1CN1CCOCC1
inactive: [1] -8.2% | [2] -8.35% | [3] -9.9% | [4] -45% | [5] 8.1% | [6] -3.05%

Cc1ccc(S(=O)(=O)c2ccc(C(=O)O)cc2)cc1
inactive: [1] 8.1% | [2] 10.4% | [3] 10.8% | [4] -6.05% | [5] 4.05% | [6] 17%

CN(C)N=Nc1c(F)cccc1F
inactive: [1] -5.85% | [2] -13.8% | [3] -28.6% | [4] 20.4% | [5] 8.9% | [6] 0.65%

O=C(O)CCCc1ccc2c(c1)oc1ccccc12
inactive: [1] -18.6% | [2] -6.3% | [3] 1.5% | [4] -18.6% | [5] 13.6% | [6] 20.9%

COC(=O)c1c(C(=O)Nc2ccccc2)c(-c2ccccc2)n(NC(N)=O)c1C
inactive: [1] 8.35% | [2] 3.25% | [3] 4.2% | [4] -17.4% | [5] -1.75% | [6] 17%

COC(=O)c1ccccc1NC(=O)Nc1ccc(SC)cc1
inactive: [1] -2% | [2] 24.4% | [3] 19.6% | [4] -8.65% | [5] 31.2% | [6] 14.3%

O=C(O)C1SCCS1
inactive: [1] 15.4% | [2] 14.7% | [3] 19.1% | [4] 21.8% | [5] 22.1% | [6] 12.8%

COC(=O)C(C#N)C1NC(=O)c2ccccc21 (stereo unspecified)
inactive: [1] 9.75% | [2] -2.4% | [3] 10.2% | [4] 1.45% | [5] -8.3% | [6] 7.15%

C=C1CC2(C)C(=O)CCCC2OC1=O (stereo unspecified)
inactive: [1] 4.05% | [2] -0.85% | [3] 10.1% | [4] -14.9% | [5] 4.8% | [6] 4%

CCCCNC(=O)Nc1cc(C)ccc1C
inactive: [1] -0.4% | [2] 1.95% | [3] -0.7% | [4] -9.75% | [5] 8.2% | [6] 2.1%

NNC1=Nc2ccc(Cl)cc2C(=S)N2CSCC12 (stereo unspecified)
inactive: [1] -1.05% | [2] -3.1% | [3] -11.7% | [4] -11.8% | [5] -8.95% | [6] 9.25%

Cn1cnc(N)c1S(N)(=O)=O
inactive: [1] -11.8% | [2] 2.45% | [3] 9.7% | [4] -6% | [5] -6.3% | [6] 26.1%

COc1cc(\C=N/N=C/C=C/c2ccccc2)cc(OC)c1OC
inactive: [1] 0.55% | [2] 42.3% | [3] 7.95% | [4] -10.7% | [5] 38.4% | [6] 15.5%

CCCc1nc2ccc(C)cc2[nH]1
inactive: [1] 8.4% | [2] -9% | [3] -18.2% | [4] -11.3% | [5] -1.5% | [6] 7.9%

CCOC(=O)NCCNC(=O)OCC
inactive: [1] 8.8% | [2] 0.3% | [3] 1.45% | [4] 6.65% | [5] -11.7% | [6] 3.6%

CN1c2ccccc2Nc2cc(C#N)ccc21
inactive: [1] -0.7% | [2] -8.3% | [3] 14.8% | [4] -30.4% | [5] 19.2% | [6] 5.7%

CC(C(=O)O)/C(=C\c1ccc2c(c1)OCO2)C(=O)O (stereo unspecified)
inactive: [1] 8.15% | [2] 11.3% | [3] -12.9% | [4] -7.7% | [5] 12.9% | [6] 16.8%

CC(=O)Nc1ccc(/C=N/Nc2c3ccccc3nc3ccccc23)cc1
inactive: [1] -3.3% | [2] 13.8% | [3] 0.3% | [4] -4.4% | [5] 6.75% | [6] 0.4%

N#Cc1cc2c(cc1C#N)SCCSCCCSCCS2
inactive: [1] 1.2% | [2] 5% | [3] 1.05% | [4] 22.4% | [5] 6% | [6] -24.8%

[O]=[W](=[O])([OH])[OH]
inactive: [1] -11.3% | [2] -13.2% | [3] -15.4% | [4] 11.7% | [5] -11.6% | [6] -17.5%

O=C1c2ccccc2C(=O)C2C1C(c1ccccc1)N(c1ccccc1)C2c1ccccc1 (stereo unspecified)
inactive: [1] -16.4% | [2] -1.55% | [3] -7.1% | [4] 5.75% | [5] 2.65% | [6] -3.1%

NC(=O)c1cccc(F)c1
inactive: [1] 13.8% | [2] 5.3% | [3] -10% | [4] 10.2% | [5] 2.1% | [6] 14.9%

BrC1Cc2ccccc2C(Br)Cc2ccccc21 (stereo unspecified)
inactive: [1] -7.65% | [2] -5.1% | [3] -1.05% | [4] -47.5% | [5] 4% | [6] -9.6%

CCOC(=O)C(O)Cc1ccc(N)cc1 (stereo unspecified)
inactive: [1] 5.8% | [2] 12.2% | [3] 12.3% | [4] 9.85% | [5] 12.8% | [6] 2.85%

CC(=O)OC1Cc2ccccc2C(OC(C)=O)Cc2ccccc21 (stereo unspecified)
inactive: [1] 29.6% | [2] 7.4% | [3] -1.25% | [4] 1.6% | [5] 18.4% | [6] 0.05%

CCc1n[nH]c(=O)n1NC(=O)/C=C\C(=O)O
inactive: [1] -12.2% | [2] -16.1% | [3] -23.9% | [4] -17.7% | [5] -10.7% | [6] -25.5%

C=CC1OCC2(CO1)COC(C=C)OC2 (stereo unspecified)
inactive: [1] 12.4% | [2] -11.7% | [3] 2.4% | [4] -7.55% | [5] -12.4% | [6] 2.75%

CCCCCCCCCCCCCCCCCCN(C)C
inactive: [1] 54% | [2] 23.1% | [3] 13.8% | [4] -64.9% | [5] 46.7% | [6] 25.9%

COc1cc([C@@H]2C3C(=O)c4ccccc4C3[C@@H](c3cc(OC)c(OC)c(OC)c3)C23Cc2ccccc2C3=O)cc(OC)c1OC (stereo partly specified)
inactive: [1] -6.5% | [2] -0.95% | [3] -11.2% | [4] 4.55% | [5] 23.4% | [6] 16%

CC1=C(O[Si](C(C)C)(C(C)C)C(C)C)C2CC1[C@@H]1C(=O)N(c3ccccc3)C(=O)[C@H]21 (stereo partly specified)
inactive: [1] -1.45% | [2] -10.8% | [3] -7.15% | [4] 5.5% | [5] -15.6% | [6] -15.1%

COc1ccc2c(c1OC)C1NCCc3cc4c(cc3C1(OC)C2=O)OCO4 (stereo unspecified)
inactive: [1] 21.9% | [2] 2.35% | [3] 0.85% | [4] 0.5% | [5] 2% | [6] 8.55%

CCOC(=O)N1CCN(c2c(N)nc(C)[nH]c2=O)CC1
inactive: [1] -49.6% | [2] -20.9% | [3] -55.3% | [4] -14.8% | [5] 19.1% | [6] -58.5%

Cc1ccc(C(=O)N/N=C/c2ccccc2Cl)cc1
inactive: [1] -3.15% | [2] 49.1% | [3] 33.8% | [4] -20.4% | [5] 34.9% | [6] 26.6%

O=C(COCC(=O)N/N=C/c1c(O)ccc2ccccc12)N/N=C/c1c(O)ccc2ccccc12
inactive: [1] -2% | [2] -13% | [3] -5.25% | [4] -8.25% | [5] -1% | [6] 6.9%

Cc1ccc(Cl)cc1NC(=O)/C=C/c1ccccc1
inactive: [1] 3.05% | [2] 8.4% | [3] 6.4% | [4] -7.35% | [5] 10.5% | [6] 18.6%

CCOC(=O)CCC(NC(=O)c1ccc(NCc2ccc3nc(-c4ccccc4)c(Cl)nc3c2)cc1)C(=O)OCC (stereo unspecified)
inactive: [1] 29.7% | [2] -3.85% | [3] -5.3% | [4] -5.6% | [5] 1.7% | [6] 4.3%

Cc1ccc2cc(N(C)C)ccc2[n+]1C
inactive: [1] 29.9% | [2] 24.1% | [3] 39.9% | [4] 34.4% | [5] 22.2% | [6] 30.8%
